Our source for the Potency and outcome values is PubChem BioAssay (Tox21).

Values joined by “and” are separate entries in the source; they are usually repeats but may differ in a detail not shown here. Equal values may be shown once. Inconclusive results are not listed. Active and inactive are the calls of the source. Unless noted, calls follow the shape of the dose curve; as a rule, active = well fitted curve in the direction sought with a large enough effect in the repeat runs; inconclusive = weak or mixed curves; inactive = no such curve, though single readings can be large; an effect the other way counts as inactive or inconclusive.

A short description of test [1]: qHTS assay to test for compound auto fluorescence at 535 nm (green) in HEK293 cells (AID 720680). In general terms: qHTS replaces the single test concentration by a dilution series.
Test [2] is described as follows: qHTS assay to test for compound auto fluorescence at 460 nm (blue) in HEK293 cell free culture (AID 720681). The gist of the method:
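Test compounds were pinned into cell-free culture medium (DMEM with 10% FBS) and fluorescence was read directly at Ex/Em 405/460 nm. Signals were expressed as fluorescence equivalents of triamterene, with DMSO vehicle as control.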

Test [3] can be described thus: qHTS assay to test for compound auto fluorescence at 535 nm (green) in HEK293 cell free culture (AID 720682). The gist of the method: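 Green-label autofluorescence (485 nm excitation, 535 nm emission) measured on compound added to cell-free culture medium (DMEM, 10% FBS). Output is expressed relative to fluorescein.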
Test [4] in a line: qHTS assay to test for compound auto fluorescence at 590 nm (red) in HEK293 cell free culture (AID 720683). The gist of the method: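 Tox21 10K library compounds were pinned into cell-free DMEM with 10% FBS and fluorescence was read at excitation 540 nm. Activity is expressed as Rose Bengal sodium equivalency.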
A short description of test [5]: qHTS assay to test for compound auto fluorescence at 590 nm (red) in HepG2 cell free culture (AID 720684). The gist of the method: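 Red fluorescence (540 nm excitation, 590 nm emission) was measured after compound transfer into cell-free MEM supplemented with 10% FBS. Values are equivalencies against Rose Bengal sodium.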
Test [6] is described as follows: qHTS assay to test for compound auto fluorescence at 460 nm (blue) in HepG2 cell free culture (AID 720685). The gist of the method:
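Compound (23 nL) or DMSO pinned into cell-free MEM with 10% FBS; blue fluorescence read at 405/460 nm excitation/emission, expressed as auto-fluorescence equivalency to triamterene.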

Test [7] is described as follows: qHTS assay to test for compound auto fluorescence at 535 nm (green) in HepG2 cell free culture (AID 720686).
The nature of test [8]: qHTS assay to test for compound auto fluorescence at 460 nm (blue) in HepG2 cells (AID 720687). Put shortly: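 Cells (2,000/well in MEM with 10% FBS) attached overnight at 37 C, then were exposed to compound or DMSO for 1 hr at 37 C, 5% CO2. Fluorescence read at Ex/Em 405/460 nm, expressed as triamterene-equivalent signal.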
The target in test [9] is Glucocorticoid receptor (Homo sapiens) (UniProt P04150). Briefly: qHTS assay to identify small molecule agonists of the glucocorticoid receptor (GR) signaling pathway (AID 720691; active = well fitted activation curve with a large enough effect in the signal ratio in the repeat runs, not every such curve was filed as active; the % refers to the signal ratio; also: potency is read from the fitted curve at half-maximal effect). Put shortly: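 GR-bla HeLa cells (beta-lactamase reporter under glucocorticoid response element) were plated 4 h at 37 C/5% CO2, given compounds in DMSO, and incubated 18 h at 37 C. LiveBLAzer B/G FRET substrate was added for 2 h at room temperature, then fluorescence intensity read.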

For test [10] the target is unchanged. Put plainly: qHTS assay to identify small molecule antagonists of the glucocorticoid receptor (GR) signaling pathway (AID 720692; active = well fitted inhibition curve with a large enough effect in the signal ratio in the repeat runs, not every such curve was filed as active; the % refers to the signal ratio; also: potency is read from the fitted curve at half-maximal effect). Put shortly: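 GR-bla HeLa cells (beta-lactamase reporter under glucocorticoid response element) were pre-plated 4 h at 37 C, treated with compounds plus 5 nM dexamethasone (final) for 18 h, then read by LiveBLAzer B/G FRET fluorescence after 2 h.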

Test [11] is described as follows: qHTS assay to identify small molecule antagonists of the glucocorticoid receptor (GR) signaling pathway - cell viability counter screen (AID 720693). Also: nearly all actives have a fitted effect of over 55% in size.
Test [12] in a line: qHTS assay for identifying genotoxic compounds that show differential cytotoxicity against isogenic chicken DT40 cell lines with known DNA damage response pathways - wild type cell line (AID 743012). Also: nearly all actives have a fitted effect of over 60% in size. Also: potency is read from the fitted curve at half-maximal effect. The gist of the method:
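Parental DNA repair-proficient DT40 cells, 300 per well, were pre-incubated ~0.5 h at 37 C/5% CO2, pin-dosed with compounds in DMSO, then incubated 40 h. Viability was read as CellTiter-Glo luminescence after 30 min at room temperature.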

Test [13] is described as follows: qHTS assay for identifying genotoxic compounds that show differential cytotoxicity against isogenic chicken DT40 cell lines with known DNA damage response pathways - Rev3 mutant cell line (AID 743014). Also: nearly all actives have a fitted effect of over 55% in size. Also: potency is read from the fitted curve at half-maximal effect.
Test [14] in a line: qHTS assay to identify small molecule antagonists of the androgen receptor (AR) signaling pathway - cell viability counter screen (AID 743033; also: nearly all actives have a fitted effect of over 45% in size).
A short description of test [15]: qHTS assay to identify small molecule antagonists of the androgen receptor (AR) signaling pathway using the MDA cell line - cell viability counter screen (AID 743041; also: nearly all actives have a fitted effect of over 45% in size). The gist of the method:
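MDA-kb2 AR-luc human breast carcinoma cells (MMTV-luciferase, AR/GR responsive) were treated with compounds plus R1881 agonist for 16 h at 37 °C. Viability was read as CellTiter-Fluor fluorescence in the same wells as the reporter assay.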

The nature of test [16]: qHTS assay for identifying genotoxic compounds that show differential cytotoxicity against isogenic chicken DT40 cell lines with known DNA damage response pathways - Rad54/Ku70 mutant cell line (AID 743015). Also: nearly all actives have a fitted effect of over 60% in size. Also: potency is read from the fitted curve at half-maximal effect.
Test [17] deals with Androgen receptor (Homo sapiens) (UniProt P10275). Briefly: qHTS assay to identify small molecule antagonists of the androgen receptor (AR) signaling pathway (AID 743035; active = well fitted inhibition curve with a large enough effect in the signal ratio in the repeat runs, not every such curve was filed as active; the % refers to the signal ratio). Put shortly:
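HEK293 cells stably carrying a UAS-driven beta-lactamase reporter (AR-UAS-bla GripTite) were plated for 4 h at 37C, then given compound and the agonist R1881 and incubated 16 h. Reporter activity was read by LiveBLAzer B/G FRET fluorescence after 2 h at room temperature.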

The target is the same in test [18]. Put plainly: qHTS assay to identify small molecule agonists of the androgen receptor (AR) signaling pathway (AID 743036; active = well fitted activation curve with a large enough effect in the signal ratio in the repeat runs, with a control signal flat, not every such curve was filed as active; the % refers to the signal ratio). The gist of the method:
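AR-UAS-bla HEK293 cells, plated 4 h before dosing, were treated with compound for 16 h at 37C. beta-Lactamase reporter read after 2 h with LiveBLAzer B/G FRET substrate at room temperature.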

Test [19] has the same target. Put plainly: qHTS assay to identify small molecule agonists of the androgen receptor (AR) signaling pathway using the MDA cell line (AID 743040; also: nearly all actives have a fitted effect of over 20% in size). The gist of the method:
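MDA-kb2 breast carcinoma cells stably carrying an MMTV-driven luciferase reporter (AR- and GR-responsive) were seeded and held 5 h at 37C, 0% CO2, then exposed to compounds in DMSO for 16 h. Luminescence was read 30 min after ONE-Glo addition.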

The target is the same in test [20]. Briefly: qHTS assay to identify small molecule antagonists of the androgen receptor (AR) signaling pathway using the MDA cell line (AID 743042; also: nearly all actives have a fitted effect of over 55% in size). Put shortly:
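MDA-kb2 cells (human breast carcinoma, stably carrying an MMTV-luciferase reporter responsive to AR and GR) were plated at 3,000 cells/well and preincubated 5 hr at 37C, then given compound plus R1881 agonist for 16 h. ONE-Glo luminescence was read.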

Androgen receptor (Homo sapiens), sequence (P10275 whole entry, looked up): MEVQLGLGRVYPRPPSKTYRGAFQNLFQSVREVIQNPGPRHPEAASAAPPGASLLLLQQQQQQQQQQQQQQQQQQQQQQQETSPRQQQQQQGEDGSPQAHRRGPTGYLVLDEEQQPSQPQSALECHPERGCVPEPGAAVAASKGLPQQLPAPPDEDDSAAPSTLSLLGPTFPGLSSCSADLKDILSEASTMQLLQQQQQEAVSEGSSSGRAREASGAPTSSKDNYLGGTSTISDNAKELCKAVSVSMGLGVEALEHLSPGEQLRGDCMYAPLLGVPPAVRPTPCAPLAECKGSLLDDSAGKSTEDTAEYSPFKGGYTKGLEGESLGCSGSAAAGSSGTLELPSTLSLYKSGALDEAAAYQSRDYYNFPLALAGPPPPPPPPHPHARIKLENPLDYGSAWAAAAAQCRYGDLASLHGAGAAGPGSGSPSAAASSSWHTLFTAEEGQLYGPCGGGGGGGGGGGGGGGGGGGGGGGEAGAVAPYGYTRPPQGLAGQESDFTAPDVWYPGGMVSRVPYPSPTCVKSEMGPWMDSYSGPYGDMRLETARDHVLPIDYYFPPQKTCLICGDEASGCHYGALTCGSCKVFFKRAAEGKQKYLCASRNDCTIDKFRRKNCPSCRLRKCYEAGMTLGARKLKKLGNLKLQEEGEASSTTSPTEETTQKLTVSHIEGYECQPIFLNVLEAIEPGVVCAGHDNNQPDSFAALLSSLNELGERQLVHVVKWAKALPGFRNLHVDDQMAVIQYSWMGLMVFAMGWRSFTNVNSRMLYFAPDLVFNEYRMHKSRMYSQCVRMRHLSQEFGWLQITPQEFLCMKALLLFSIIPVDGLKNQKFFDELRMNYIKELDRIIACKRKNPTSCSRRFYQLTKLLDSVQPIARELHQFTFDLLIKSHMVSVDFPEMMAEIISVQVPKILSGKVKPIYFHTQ
Glucocorticoid receptor (Homo sapiens), sequence (P04150 whole entry, looked up): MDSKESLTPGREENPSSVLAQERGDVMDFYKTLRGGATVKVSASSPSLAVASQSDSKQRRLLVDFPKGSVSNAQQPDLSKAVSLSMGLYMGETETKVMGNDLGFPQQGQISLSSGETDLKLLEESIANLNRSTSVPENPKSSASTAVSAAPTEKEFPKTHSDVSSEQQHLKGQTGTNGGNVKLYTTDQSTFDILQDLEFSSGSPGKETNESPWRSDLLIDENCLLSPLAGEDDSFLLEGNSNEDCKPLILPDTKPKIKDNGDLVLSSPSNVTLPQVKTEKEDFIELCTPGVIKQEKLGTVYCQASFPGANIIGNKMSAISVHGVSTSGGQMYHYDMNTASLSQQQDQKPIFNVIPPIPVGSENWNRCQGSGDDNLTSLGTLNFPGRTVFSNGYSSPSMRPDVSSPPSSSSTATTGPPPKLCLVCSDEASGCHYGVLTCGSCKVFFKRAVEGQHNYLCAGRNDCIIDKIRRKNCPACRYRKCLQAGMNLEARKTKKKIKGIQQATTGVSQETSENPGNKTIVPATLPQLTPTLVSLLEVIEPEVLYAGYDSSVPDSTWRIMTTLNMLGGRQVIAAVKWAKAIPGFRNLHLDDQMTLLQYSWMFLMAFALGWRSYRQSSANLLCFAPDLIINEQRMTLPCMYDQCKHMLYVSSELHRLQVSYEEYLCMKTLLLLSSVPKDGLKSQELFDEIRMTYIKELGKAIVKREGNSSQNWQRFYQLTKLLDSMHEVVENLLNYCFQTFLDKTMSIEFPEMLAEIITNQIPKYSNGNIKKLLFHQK

With `Cc1ccc(N)c([N+](=O)[O-])c1`, the Potency entry in test [1], in [2], in test [3], in test [4], in test [5] and in test [6] was “inactive” each time. Further, the Potency result in test [7], in test [8], in test [9], in test [10], in [11] and in [12] was “inactive” each time. Moreover, the Potency entry in test [13], in test [14] and in test [15] was “inactive” throughout.

As to `c1ccc2c(c1)[nH]c1ccccc12`, the Potency result in test [1], in test [2], in test [3], in [4], in test [5] and in test [6] was “inactive” each time. Further, the Potency entry in test [7], in [8], in [9], in test [10], in test [11] and in test [12] was “inactive” in each case. For the same compound, the Potency entry in [13], in [16], in test [14], in test [17], in test [19] and in test [15] was “inactive” in each case. The Potency entry in [20] is “inactive”. Besides, the compound was classed as inactive in test [18].

As to `c1ccc2c(c1)ccc1cc3c(ccc4ccccc43)cc12`, the Potency result in [1], in test [2], in test [3], in test [4], in test [5] and in test [6] was “inactive” in each case. Moreover, the Potency entry in test [7], in [8], in test [9], in [10], in test [11] and in [12] was “inactive” throughout. Moreover, the Potency entry in test [13], in test [16], in test [14] and in [15] was “inactive” each time.

Turning to `CC(=O)O[C@]1(C(C)=O)CC[C@H]2[C@@H]3C=C(C)C4=CC(=O)CC[C@]4(C)[C@H]3CC[C@@]21C`, the Potency result in test [1], in test [2], in test [3], in test [4], in test [5] and in test [6] was “inactive” throughout. In addition, the Potency entry in [7], in test [8], in test [11], in test [14] and in [15] was “inactive” in each case. The Potency was 51.2 nM (active) and 61.6 nM (active) in test [9]; 91 nM (active) and 77.6 nM (active) in test [10]; 11.4 µM (active) and 13.7 µM (active) in [12]; 12.7 µM (active) and 17.2 µM (active) in [13]; 15.4 µM (active) in [16].

Consider `C=CCNCC=C`, for which the Potency entry in test [1], in test [2], in [3], in test [4], in [5] and in test [6] was “inactive” each time. The Potency result in test [7], in test [8], in [9], in test [10], in test [11] and in test [12] was “inactive” each time. The Potency result in [13], in test [16], in test [14] and in test [15] was “inactive” each time.

`Cc1ccc(S(=O)(=O)O)cc1C`: the Potency result in test [1], in test [2], in test [3], in test [4], in [5] and in test [6] was “inactive” in each case. For the same compound, the Potency result in [7], in [8], in [9], in test [10], in [11] and in test [12] was “inactive” throughout. The Potency entry in [13], in [16], in test [14] and in test [15] was “inactive” in each case.

On to `CC(C)(Oc1ccc(Cl)cc1)C(=O)O`, for which the Potency result in test [1], in [2], in test [3], in test [4], in [5] and in [6] was “inactive” each time. The Potency entry in test [7], in test [8], in test [9], in test [10], in test [11] and in [12] was “inactive” in each case. In addition, the Potency entry in [13], in test [16], in test [14] and in test [15] was “inactive” throughout.
